Calls of active or inactive are those of the source. How the source made its calls: active means hit-call score of the fitted dose curve at least 0.9, where 1 is the maximum; inactive means score below 0.9.
Key:
Conditions in all cases: mRNA level, 48 h; actives raise or lower the signal
[1] = read-out: Ezrin (EZR), EZR (gene 7430); assay: LTEA_HepaRG_EZR: Life Technologies and Expression Analysis (LTEA) Assay for Ezrin (EZR) using HepaRG (AID 2283491)
Method in brief: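 Differentiated human HepaRG cells, 48 h after plating, were exposed in serum-free induction medium for 48 hours to eight half-log concentrations up to 100 uM in 0.5% DMSO. EZR mRNA was measured by TaqMan qRT-PCR, normalized to ACTB, GAPDH and POLR2A, and fitted bidirectionally against DMSO.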

[2] = read-out: Cytochrome P450 3A7 (Homo sapiens) (UniProt P24462); assay: LTEA_HepaRG_CYP3A7: Life Technologies and Expression Analysis (LTEA) Assay for CYP3A7 using HepaRG (AID 2283492)
Method in brief: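 Cells were thawed, plated, cultured 48 h, then treated for a further 48 h with chemicals (eight-point half-log series from 100 uM, 0.5% DMSO). RNA was isolated and CYP3A7 expression quantified by qRT-PCR normalised to ACTB, GAPDH and POLR2A.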

CYP3A5 (gene 1577) = assay: LTEA_HepaRG_CYP3A5: Life Technologies and Expression Analysis (LTEA) Assay for CYP3A5 using HepaRG (AID 2283493)
Method in brief: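 Readout was CYP3A5 mRNA by qRT-PCR. HepaRG cultures were exposed for 48 h in serum-free induction medium to chemicals at up to 100 uM, and responses were fitted in both directions relative to DMSO vehicle.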

[3] = read-out: Fatty Acid-Binding Protein 1 (FABP1), FABP1 (gene 2168); assay: LTEA_HepaRG_FABP1: Life Technologies and Expression Analysis (LTEA) Assay for Fatty Acid-Binding Protein 1 (FABP1) using HepaRG (AID 2283494)
Method in brief: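 Values reflect bidirectional concentration-response fitting of FABP1 mRNA change against 0.5% DMSO controls. Human HepaRG cultures received eight half-log doses (top 100 uM) for 48 h; expression quantified by TaqMan qRT-PCR with housekeeping-gene normalization.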

[4] = read-out: Cytochrome P450 4A22 (Homo sapiens) (UniProt Q5TCH4); assay: LTEA_HepaRG_CYP4A22: Life Technologies and Expression Analysis (LTEA) Assay for Cytochrome P450 4A22 (CYP4A22) using HepaRG (AID 2283495)
Method in brief: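 Cryopreserved HepaRG cells, plated and cultured 48 h, then switched to serum-free induction medium and treated 48 h (duplicates, up to 100 uM, half-log steps, 0.5% DMSO). Expression change of CYP4A22 was fitted bidirectionally against vehicle.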

[5] = read-out: Cytochrome P450 7A1 (Homo sapiens) (UniProt P22680); assay: LTEA_HepaRG_CYP7A1: Life Technologies and Expression Analysis (LTEA) Assay for Cytochrome P450 7A1 (CYP7A1) using HepaRG (AID 2283496)
Method in brief: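 Using 0.5% DMSO as vehicle and baseline, chemicals were tested in duplicate over an 8-point range from 100 uM on HepaRG cells for 48 h; qRT-PCR signals were normalised to ACTB, GAPDH and POLR2A.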

[6] = read-out: Glutathione S-Transferase (GSTA2), GSTA2 (gene 2939); assay: LTEA_HepaRG_GSTA2: Life Technologies and Expression Analysis (LTEA) Assay for Glutathione S-Transferase (GSTA2) using HepaRG (AID 2283497)
Method in brief: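 Oxidative-stress marker GSTA2 is quantified by TaqMan qRT-PCR in HepaRG cultures treated 48 h across an eight-point range to 100 uM. Expression is normalized to endogenous controls and compared with 0.5% DMSO vehicle.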

[7] = read-out: Glutamate-cysteine ligase catalytic (GCLC), GCLC (gene 2729); assay: LTEA_HepaRG_GCLC: Life Technologies and Expression Analysis (LTEA) Assay for Glutamate-cysteine ligase catalytic (GCLC) using HepaRG (AID 2283498)
Method in brief: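 Oxidative-stress marker GCLC is measured as mRNA change in human HepaRG liver cells after 48 h chemical treatment in 0.5% DMSO, eight concentrations from 100 uM. Activity is fitted bidirectionally against vehicle.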

[8] = read-out: growth arrest and DNA damage 45 (GADD45G), GADD45G (gene 10912); assay: LTEA_HepaRG_GADD45G: Life Technologies and Expression Analysis (LTEA) Assay for growth arrest and DNA damage 45 (GADD45G) using HepaRG (AID 2283499)
Method in brief: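 Human hepatic HepaRG line treated 48 h with chemicals (eight concentrations, half-log steps from 100 uM); transcript induction or repression of GADD45G scored by qRT-PCR versus DMSO vehicle.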

[9] = read-out: Glutamate-cysteine ligase regulatory (GCLM), GCLM (gene 2730); assay: LTEA_HepaRG_GCLM: Life Technologies and Expression Analysis (LTEA) Assay for Glutamate-cysteine ligase regulatory (GCLM) using HepaRG (AID 2283500)
Method in brief: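 In this multiplexed HepaRG gene-expression assay, GCLM mRNA change after 48 h treatment (8 concentrations, max 100 uM) was scored against DMSO by bidirectional curve fitting.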

[10] = read-out: Glutathione S-transferase M3 (GSTM3), GSTM3 (gene 2947); assay: LTEA_HepaRG_GSTM3: Life Technologies and Expression Analysis (LTEA) Assay for Glutathione S-transferase M3 (GSTM3) using HepaRG (AID 2283501)
Method in brief: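 Changes in GSTM3 expression, an oxidative-stress marker, were scored by bidirectional curve fitting against 0.5% DMSO vehicle. Human HepaRG cultures received chemicals for 48 h in duplicate, highest concentration 100 uM with half-log dilutions.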

[11] = read-out: Heat shock 70 kDa protein 1 (HSPA1A), gene 3303; assay: LTEA_HepaRG_HSPA1A: Life Technologies and Expression Analysis (LTEA) Assay for Heat shock 70 kDa protein 1 (HSPA1A) using HepaRG (AID 2283502)
Method in brief: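 An oxidative-stress marker readout: HepaRG cells treated 48 h in duplicate with an eight-point series (highest 100 uM) had HSPA1A mRNA quantified by TaqMan qRT-PCR. Activity was fitted in both directions using 0.5% DMSO as baseline.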

[12] = read-out: Hypoxia-inducible factor 1-alpha (Homo sapiens) (UniProt Q16665); assay: LTEA_HepaRG_HIF1A: Life Technologies and Expression Analysis (LTEA) Assay for Hypoxia-inducible factor 1 (HIF1A) Trancription factor using HepaRG (AID 2283503);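 further: HIF1A transcript by TaqMan qRT-PCR normalized to ACTB GAPDH and POLR2A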
Method in brief: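 Gain- or loss-of-signal HIF1A mRNA changes are fitted against a DMSO baseline. HepaRG cultures receive eight concentrations, highest 100 uM, for 48 h in serum-free induction medium with 0.5% DMSO.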

[13] = read-out: 3-Hydroxy-3-Methylglutaryl-CoA Synthase 2 (HMGCS2), HMGCS2 (gene 3158); assay: LTEA_HepaRG_HMGCS2: Life Technologies and Expression Analysis (LTEA) Assay for 3-Hydroxy-3-Methylglutaryl-CoA Synthase 2 (HMGCS2) using HepaRG (AID 2283504)
Method in brief: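 Expression of HMGCS2 in human HepaRG liver cells is measured by qRT-PCR 48 h after dosing (highest 100 uM, half-log series, 0.5% DMSO). Values come from bidirectional concentration-response fitting with DMSO as baseline.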

HGF (gene 3082) = assay: LTEA_HepaRG_HGF: Life Technologies and Expression Analysis (LTEA) Assay for Hepatocyte Growth Facto (HGF) using HepaRG (AID 2283505)
Method in brief: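 Gain or loss of HGF mRNA in human HepaRG liver cells after 48 h chemical exposure; eight concentrations up to 100 uM with 0.5% DMSO vehicle, quantified by TaqMan qRT-PCR.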

[14] = read-out: Insulin Like Growth Factor 1 (IGF1), IGF1 (gene 3479); assay: LTEA_HepaRG_IGF1: Life Technologies and Expression Analysis (LTEA) Assay for Insulin Like Growth Factor 1 (IGF1) using HepaRG (AID 2283506)
Method in brief: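 Endpoint: IGF1 mRNA change by qRT-PCR, housekeeping-normalized, fitted bidirectionally relative to 0.5% DMSO vehicle. Human HepaRG cells were treated 48 h in serum-free induction medium, eight half-log concentrations topping at 100 uM.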

[15] = read-out: Intercellular Adhesion Molecule 1 (ICAM1), ICAM1 (gene 3383); assay: LTEA_HepaRG_ICAM1: Life Technologies and Expression Analysis (LTEA) Assay for Intercellular Adhesion Molecule 1 (ICAM1) using HepaRG (AID 2283507)
Method in brief: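 Gain or loss of transcript in HepaRG hepatic cells is quantified by qRT-PCR after 48 h chemical exposure (up to 100 uM, half-log steps), with DMSO as baseline.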

[16] = read-out: Insulin-like growth factor-binding protein 1 (IGFBP1), IGFBP1 (gene 3484); assay: LTEA_HepaRG_IGFBP1: Life Technologies and Expression Analysis (LTEA) Assay for Insulin-like growth factor-binding protein 1 (IGFBP1) using HepaRG (AID 2283508)
Method in brief: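 mRNA induction or loss was quantified by qRT-PCR after 48 h chemical exposure of human HepaRG cells, with 0.5% DMSO as vehicle and baseline. Concentration-response over eight points up to 100 uM.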

[17] = read-out: Interleukin 6 (IL6), IL6 (gene 3569); assay: LTEA_HepaRG_IL6: Life Technologies and Expression Analysis (LTEA) Assay for Interleukin 6 (IL6) using HepaRG (AID 2283509)
Method in brief: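 Changes in IL6 mRNA, up or down relative to 0.5% DMSO controls, were derived from concentration-response curves in human HepaRG cells treated for 48 h at up to 100 uM, with ACTB, GAPDH and POLR2A as normalizers.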

[18] = read-out: Interleukin 6 Receptor (IL6R), IL6R (gene 3570); assay: LTEA_HepaRG_IL6R: Life Technologies and Expression Analysis (LTEA) Assay for Interleukin 6 Receptor (IL6R) using HepaRG (AID 2283510)
Method in brief: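 In this HepaRG screen, test chemicals act on cells for 48 h at up to 100 uM (eight half-log points, duplicate wells). IL6R expression is quantified by qRT-PCR after normalization to ACTB, GAPDH and POLR2A, with DMSO as baseline.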

Measured: AC50

Chain of Hypoxia-inducible factor 1-alpha (Homo sapiens) (Q16665 whole entry, looked up): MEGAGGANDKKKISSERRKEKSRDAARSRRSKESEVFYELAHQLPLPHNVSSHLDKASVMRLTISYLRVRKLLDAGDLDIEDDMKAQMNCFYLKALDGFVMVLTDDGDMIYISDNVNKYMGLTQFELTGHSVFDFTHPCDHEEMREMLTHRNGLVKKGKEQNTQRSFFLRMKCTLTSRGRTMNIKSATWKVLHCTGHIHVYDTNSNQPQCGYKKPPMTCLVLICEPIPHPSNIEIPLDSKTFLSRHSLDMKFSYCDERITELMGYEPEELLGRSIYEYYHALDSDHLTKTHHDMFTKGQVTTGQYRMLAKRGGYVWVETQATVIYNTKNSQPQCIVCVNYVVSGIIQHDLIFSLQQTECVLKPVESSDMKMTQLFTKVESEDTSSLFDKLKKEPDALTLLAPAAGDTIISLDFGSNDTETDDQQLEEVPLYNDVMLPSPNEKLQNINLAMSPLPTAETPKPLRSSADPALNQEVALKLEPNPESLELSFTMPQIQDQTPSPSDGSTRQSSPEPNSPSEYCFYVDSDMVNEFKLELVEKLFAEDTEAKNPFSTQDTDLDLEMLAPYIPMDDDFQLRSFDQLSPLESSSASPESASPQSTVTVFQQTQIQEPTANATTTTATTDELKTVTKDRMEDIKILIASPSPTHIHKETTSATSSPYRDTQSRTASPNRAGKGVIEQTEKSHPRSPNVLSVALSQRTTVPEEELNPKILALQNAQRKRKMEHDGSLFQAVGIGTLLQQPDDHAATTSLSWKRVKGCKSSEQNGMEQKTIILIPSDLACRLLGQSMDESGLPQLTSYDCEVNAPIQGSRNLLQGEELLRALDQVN
Chain of Cytochrome P450 3A7 (Homo sapiens) (P24462 whole entry, looked up): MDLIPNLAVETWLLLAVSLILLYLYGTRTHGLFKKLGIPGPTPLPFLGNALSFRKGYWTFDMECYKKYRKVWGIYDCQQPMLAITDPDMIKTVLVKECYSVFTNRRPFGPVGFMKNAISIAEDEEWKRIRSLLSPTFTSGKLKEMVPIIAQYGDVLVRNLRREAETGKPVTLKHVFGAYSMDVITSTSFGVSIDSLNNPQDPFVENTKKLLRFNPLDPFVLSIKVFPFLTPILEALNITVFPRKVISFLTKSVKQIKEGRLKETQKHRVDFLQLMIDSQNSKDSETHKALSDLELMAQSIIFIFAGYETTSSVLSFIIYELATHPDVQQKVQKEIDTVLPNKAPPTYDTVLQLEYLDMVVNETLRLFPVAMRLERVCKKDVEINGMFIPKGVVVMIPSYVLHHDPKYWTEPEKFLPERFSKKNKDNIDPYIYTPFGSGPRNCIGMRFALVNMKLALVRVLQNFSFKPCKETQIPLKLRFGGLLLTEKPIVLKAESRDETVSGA

CC(C)(C)c1csc(-c2cc3cc(OCc4ccccc4CC(=O)O)ccc3o2)n1
active: [1] 82.3 µM | CYP3A5 (gene 1577) 81.3 µM | [3] 32.6 µM | [4] 23.3 µM | [5] 22.5 µM | [6] 31.9 µM | [7] 77.2 µM | [8] 12.1 µM | [9] 85.4 µM | [10] 37.7 µM | [11] 78 µM | [12] 87.3 µM | [13] 31.6 µM | [14] 12.4 µM | [16] 32.2 µM | [17] 81.3 µM
inactive: [2] | HGF (gene 3082) | [15]

O=C1O[C@H]([C@@H](O)CO)C(O)=C1O
inactive: [1] | [2] | CYP3A5 (gene 1577) | [3] | [4] | [5] | [6] | [7] | [8] | [9] | [10] | [11] | [12] | [13] | HGF (gene 3082) | [14] | [15] | [16] | [17] | [18]

Cc1cc(F)ccc1-c1cc(N2CC[C@@H](O)[C@H]2CO)ncc1N(C)C(=O)C(C)(C)c1cc(C(F)(F)F)cc(C(F)(F)F)c1
inactive: [2] | CYP3A5 (gene 1577) | [10] | HGF (gene 3082) | [18]
active: [1] 20.8 µM | [3] 13.9 µM | [4] 16.4 µM | [5] 20 µM | [6] 10.4 µM | [7] 75.4 µM | [8] 20.1 µM | [9] 46.7 µM | [11] 70.1 µM | [12] 74.6 µM | [13] 19.7 µM | [14] 17.3 µM | [15] 22.4 µM | [16] 70.5 µM | [17] 48.6 µM
